For 58 compounds, decrease of EGFP signal results are on record in PubChem BioAssay AID1984 (Sanford-Burnham Center for Chemical Genomics, 2009).

Screen size: about 290,000 compounds; about 35 (0.01%) were called active.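 The calls were made as follows: active = EGFP signal decrease of at least 30% at 10 µM or well 3 SD below plate mean, unless failing retest; inactive = the rest, including hits failing retest or dose response.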 The sample as a whole holds a higher share of actives than the screen did.

In the test the target is p/CIP-EGFP fusion (nuclear receptor coactivator 3, mouse) (UniProt Q05BA5). The experiment in a line: p/CIP-EGFP fusion destabilizers, primary screen, fluorescence, F442A cells (AID 1984). Conditions: 16 h, at 10 µM, stronger effect = higher value.
Sequence of p/CIP-EGFP fusion (nuclear receptor coactivator 3, mouse) (Q05BA5 1-1403): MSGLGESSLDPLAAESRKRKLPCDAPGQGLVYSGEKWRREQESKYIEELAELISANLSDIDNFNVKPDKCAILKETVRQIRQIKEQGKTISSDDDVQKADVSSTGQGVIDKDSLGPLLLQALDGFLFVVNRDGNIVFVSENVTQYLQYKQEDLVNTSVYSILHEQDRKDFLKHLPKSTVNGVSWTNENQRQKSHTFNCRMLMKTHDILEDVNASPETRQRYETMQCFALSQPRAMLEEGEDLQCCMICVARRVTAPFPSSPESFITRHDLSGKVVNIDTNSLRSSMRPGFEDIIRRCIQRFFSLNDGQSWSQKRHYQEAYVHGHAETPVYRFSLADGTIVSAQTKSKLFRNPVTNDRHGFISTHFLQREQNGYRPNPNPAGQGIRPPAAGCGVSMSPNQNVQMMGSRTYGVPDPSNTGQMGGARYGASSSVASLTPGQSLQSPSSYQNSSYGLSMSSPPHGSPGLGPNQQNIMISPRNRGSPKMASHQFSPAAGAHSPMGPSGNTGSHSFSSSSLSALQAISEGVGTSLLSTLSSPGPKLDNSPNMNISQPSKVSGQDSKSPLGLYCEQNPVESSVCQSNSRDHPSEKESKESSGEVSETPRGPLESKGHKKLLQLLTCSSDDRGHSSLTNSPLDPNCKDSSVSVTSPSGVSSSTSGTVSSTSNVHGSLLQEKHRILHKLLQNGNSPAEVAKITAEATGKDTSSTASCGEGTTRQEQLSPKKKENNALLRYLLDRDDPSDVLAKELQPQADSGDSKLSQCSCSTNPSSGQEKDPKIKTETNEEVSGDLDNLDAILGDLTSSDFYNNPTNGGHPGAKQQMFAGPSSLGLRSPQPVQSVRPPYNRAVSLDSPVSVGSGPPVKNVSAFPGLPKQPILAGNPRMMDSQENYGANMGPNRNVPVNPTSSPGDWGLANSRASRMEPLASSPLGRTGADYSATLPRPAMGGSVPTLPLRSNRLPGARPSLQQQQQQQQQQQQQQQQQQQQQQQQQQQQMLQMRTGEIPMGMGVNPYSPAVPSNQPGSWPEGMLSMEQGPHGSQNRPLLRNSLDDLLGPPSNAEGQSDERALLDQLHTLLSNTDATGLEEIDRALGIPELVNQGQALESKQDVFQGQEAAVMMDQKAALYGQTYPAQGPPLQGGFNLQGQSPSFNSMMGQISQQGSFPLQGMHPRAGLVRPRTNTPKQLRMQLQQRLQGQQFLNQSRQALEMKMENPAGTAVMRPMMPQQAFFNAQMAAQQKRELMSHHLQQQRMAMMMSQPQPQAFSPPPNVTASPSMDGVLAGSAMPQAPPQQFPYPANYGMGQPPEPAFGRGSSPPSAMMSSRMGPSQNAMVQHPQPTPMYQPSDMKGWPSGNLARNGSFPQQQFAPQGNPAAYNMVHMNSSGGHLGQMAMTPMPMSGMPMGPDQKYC
On to `O=C(O)CCCCCCCCc1cn(CN2C(=O)c3ccccc3C2=O)nn1`, for which the decrease of EGFP signal was -13.1% (inactive). In the case of `CC1CN(S(=O)(=O)c2cccc(C(F)(F)F)c2)CN1C(=O)N1CCOCC1` (stereo not drawn), the decrease of EGFP signal was -19% (inactive). To `NC(=O)C(Cc1ccccc1)NC(=O)C12CC3CC(CC(C3)C1)C2` (stereo not drawn) belongs -4.8% (inactive); to `C=CCNC(=S)NNC(=O)COc1c(Cl)cc(Cl)cc1Cl`, -6.1% (inactive). In the case of `Cc1cc(S(=O)(=O)NC2CCCC2)ccc1-n1cnnn1` it was -8.5% (inactive); in that of `CC(Sc1nnnn1C)C(=O)NC(=O)NC1CCCCC1` (stereo not drawn), 12.9% (inactive); in that of `CCCCC(O)(CCCC)C(=O)NN(C(=O)CCl)c1ccccc1`, -2.8% (inactive). As to `O=C(OCC(=O)N1CCN(C(=O)c2ccco2)CC1)c1cccc(O)c1`, the decrease of EGFP signal is 2.2% (inactive).

`Cc1ccc(OCC(=O)Nc2ccccc2C(=O)NC2CC2)cc1C`: the decrease of EGFP signal was 1.1% (inactive). Take `CS(=O)(=O)c1ccccc1C(=O)Nc1ccc2sccc2c1`: the decrease of EGFP signal is -7.2% (inactive).

With `NC(=O)c1ccc(Nc2ccc3c(c2)CCC3)c([N+](=O)[O-])c1`, the decrease of EGFP signal is -5% (inactive). In the case of `C=CCn1c(C23CC4CC(CC(C4)C2)C3)n[nH]c1=S` it was -8.9% (inactive); in that of `Cc1ccc(NC(=S)Nc2ncccc2C)c(C)c1`, -3.8% (inactive); in that of `OC(CNC1CCCC1)COc1ccc(F)cc1` (stereo not drawn), 26.4% (inactive). In the case of `CC(Oc1cc2oc(=O)c3c(c2cc1Cl)CCCC3)C(=O)NCc1ccncc1` (stereo not drawn) it was -2.1% (inactive); in that of `Cc1nn(C)c(Cl)c1CN1CCC(Oc2ccc(C(=O)N3CCCC3)cc2)CC1`, -12% (inactive). For the compound `COc1ccc(OC)c(C(=O)NC(CC(N)=O)c2ccc(N3CCC(N4CCCCC4)CC3)c([N+](=O)[O-])c2)c1` (stereo not drawn), the decrease of EGFP signal is -7.7% (inactive). Turning to `Cc1cccc(NC(=O)c2ccc([N+](=O)[O-])o2)c1`, the decrease of EGFP signal was 1.2% (inactive).

Turning to `CCCn1c(NC(=O)C23CC4CC(CC(O)(C4)C2)C3)nc2ccccc21`, the decrease of EGFP signal is 0.5% (inactive). To `COc1cc(OC)cc(C(=O)NCCCn2ccnc2)c1` belongs 1.6% (inactive); to `O=C(O)CCCCCNc1ncnc2ccc(Br)cc12`, -16.6% (inactive); to `CNc1[nH]ncc1[N+](=O)[O-]`, 11.8% (inactive). Regarding `O=C(CCCCCn1c(=S)[nH]c2ccsc2c1=O)NC1CCCCC1`, the decrease of EGFP signal is 1.2% (inactive). To `CC1CCN(C(=O)c2ccccc2NC(=O)Cc2ccccc2)CC1` belongs -1.7% (inactive). Take `Cc1cc(-c2nnc(SCC(=O)Nc3ccc(S(N)(=O)=O)cc3)n2N)n[nH]1`: the decrease of EGFP signal is -53.2% (inactive). As for `C=CCc1cc(C)ccc1OCCCn1ccnc1`, the decrease of EGFP signal is 10.1% (inactive). For the compound `c1ccc(-n2cccc2)c(N2CCCCC2)c1`, the decrease of EGFP signal was -13.4% (inactive). In the case of `COc1ccc(NC2CCCN(C(=O)c3ccncc3)C2)cc1` (stereo not drawn) it was -13.8% (inactive); in that of `CC(=O)N1CCOc2ccc(S(=O)(=O)N3CCC(C(=O)Nc4ccccc4F)CC3)cc21`, 11.8% (inactive).

As for `CN(C)S(=O)(=O)c1cccc(NC(=O)COC(=O)C2(c3ccccc3F)CCCC2)c1`, the decrease of EGFP signal is -3% (inactive).

Consider `Cc1cccc(N2Cc3ccccc3C2=NC(=O)c2ccc(Cl)nc2)c1`, for which the decrease of EGFP signal is -1.5% (inactive). On to `CC(=O)N1c2ccc(S(=O)(=O)N3CCCC(C(=O)NCc4ccc(Cl)cc4)C3)cc2CC1C` (stereo not drawn), for which the decrease of EGFP signal was -5.2% (inactive). As to `COc1ccc(C)cc1Nc1n[n+](-c2ccccc2)c(-c2cccc(Cl)c2Cl)s1`, the decrease of EGFP signal was 6.4% (inactive).

`Cc1ccc(NC(=O)CSc2nnc(CNC(=O)c3ccccc3F)o2)cc1Cl`: the decrease of EGFP signal is -13% (inactive). Regarding `CC(C)(C)C1CCc2c(sc3nc(SCC(N)=O)nc(N)c23)C1` (stereo not drawn), the decrease of EGFP signal was -4.6% (inactive). In the case of `CCCCC(=O)Nc1c2c(nn1-c1ccc([N+](=O)[O-])cc1)CS(=O)(=O)C2` it was -0.5% (inactive); in that of `O=C(NCCCn1ccnc1)/C(=C\c1ccccc1F)NC(=O)c1ccccc1`, -21.2% (inactive). For the compound `Cc1c(S(=O)(=O)N2CC(C)CC(C)C2)c(=O)n(C)c(=O)n1C` (stereo not drawn), the decrease of EGFP signal is 4.7% (inactive).

Turning to `O=C(C[n+]1cc(Br)cc2ccccc21)c1ccc(F)cc1`, the decrease of EGFP signal was -1.9% (inactive). For the compound `O=C(O)c1ccccc1C(=O)NC1=NN(c2ccccc2)CC1`, the decrease of EGFP signal is 13.1% (inactive). `COc1ccccc1N(CC(=O)NC1CCCC1)C(=O)C1(C)CC(=O)N=C2C=CC(C)=CN21` (stereo not drawn): the decrease of EGFP signal was -13.7% (inactive).

Take `C/C(=N\NC(=O)c1ccc2ccccc2c1)c1cccnc1`: the decrease of EGFP signal was -18.3% (inactive).

With `COc1cccc(NC(=O)N2CCCC2C(=O)NC2CCCCC2)c1` (stereo not drawn), the decrease of EGFP signal is -18.1% (inactive). On to `O=C(NCCc1ccccc1)c1ccc2c(c1)N(Cc1ccccc1)CCS2`, for which the decrease of EGFP signal was 5.5% (inactive). To `N#CC(C#N)=CN=c1ccn(Cc2ccc(Cl)cc2Cl)cc1` belongs -1.4% (inactive); to `COc1ccc(C2Nc3ccccc3C(=O)N2c2ccc(Cl)cc2)cc1Cn1cc([N+](=O)[O-])cn1` (stereo not drawn), -4.3% (inactive). To `CC(C)(C)NC(=O)C(c1ccc(Cl)cc1)N(CCO)C(=O)c1snc(C(N)=O)c1N` (stereo not drawn) belongs 2.5% (inactive). Consider `CS/C(=C\C(=O)c1ccco1)Nc1ccccc1Cl`, for which the decrease of EGFP signal was -2.4% (inactive). As to `NC(=O)CC(NC(=O)Cc1ccc(Br)cc1)c1ccc(NC2CC3CCC2C3)c([N+](=O)[O-])c1` (stereo not drawn), the decrease of EGFP signal is 3.9% (inactive). In the case of `Nc1nnc2c(C(F)(F)F)nc3ccccc3n12` it was -5.5% (inactive); in that of `Cc1cc(C)c2nc(N3CCC(C(=O)NCCN4CCOCC4)CC3)sc2c1`, -53.2% (inactive); in that of `C=C(C)C(=O)O[C@H]1C/C(C)=C\C(=O)/C=C(\C)[C@H](O)[C@@H]2OC(=O)C(=C)[C@@H]21`, -31.6% (inactive). In the case of `Cc1cccc(-c2nc3ccc(C(=O)NCCN4CCN(C)CC4)cc3nc2-c2cccc(C)c2)c1` it was -5% (inactive); in that of `COc1ccc(C(=O)NC(C)CCc2ccccc2)c(OC)c1` (stereo not drawn), -12.7% (inactive); in that of `N#Cc1ccc(C2N=C(c3ccccc3)NO2)cc1` (stereo not drawn), -11.6% (inactive). As to `CC(C)NC(=O)N1CCN(c2ccncc2S(=O)(=O)N2CCCCC2)CC1`, the decrease of EGFP signal was 5.9% (inactive).

In the case of `COc1ccc(C(=O)NC(=S)NC2CCCCC2)cc1`, the decrease of EGFP signal is -9.4% (inactive). In the case of `NC(=O)c1cc(S(=O)(=O)N2CCCC2)ccc1OCc1ccc(F)cc1` it was -4.5% (inactive).
